Our source for the growth inhibition values is PubChem BioAssay (NCI).

Experiment [1] can be described thus: NCI Yeast Anticancer Drug Screen. Data for the rad50 strain (AID 155).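 Note: 0% = growth of vehicle-only cultures of the same strain.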 As to conditions: S. cerevisiae rad50 strain growth inhibition, hits give high values. An outline of the steps: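 Readout: growth inhibition relative to vehicle-treated cultures. Compound exposure was carried out in a genetically defined yeast strain deficient in DNA damage repair.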
The nature of experiment [2]: NCI Yeast Anticancer Drug Screen. Data for the mec2-1 strain (AID 157). As to conditions: S. cerevisiae mec2-1 strain, hits give high values. An outline of the steps:
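Mutant yeast (mec2-1) grown with compound; growth inhibition relative to vehicle control reported.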

A short description of experiment [3]: NCI Yeast Anticancer Drug Screen. Data for the sgs1 mgt1 strain (AID 161).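 Note: 0% = growth of cultures given vehicle only.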 The following applies: S. cerevisiae sgs1 mgt1 strain, hits give high values. In a few lines:
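This yeast growth screen uses a strain with defined DNA-repair lesions; compound-treated growth is compared with vehicle-treated growth.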

Experiment [4] can be described thus: NCI Yeast Anticancer Drug Screen. Data for the cln2 rad14 strain (AID 165).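 Note: 0% = growth equal to vehicle treated cultures.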 The following applies: S. cerevisiae cln2 rad14 strain, hits give high values. An outline of the steps:
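Readout is yeast growth inhibition versus vehicle-treated controls, using a strain with cln2 and rad14 alterations exposed to compound.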

A short description of experiment [5]: NCI Yeast Anticancer Drug Screen. Data for the bub3 strain (AID 167). As to conditions: S. cerevisiae bub3 mutant strain, hits give high values. In a few lines: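 Readout: yeast growth inhibition, expressed relative to vehicle-only wells. The test organism is a mutant strain from a panel with lesions in DNA repair or checkpoint genes.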
A short description of experiment [6]: NCI Yeast Anticancer Drug Screen. Data for the mlh1 rad18 strain (AID 175). The following applies: S. cerevisiae mlh1 rad18 strain growth inhibition, hits give high values. In a few lines:
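Genetically defined yeast (DNA repair-deficient) exposed to compounds; growth inhibition determined relative to vehicle.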

The mark [7] stands for this setting: at 5.0 µM (retest, dose inferred, filed as 0.5).
[8] abbreviates: at 50.0 µM (retest, dose inferred, filed as 5.0).

About 79,000 compounds went through this panel and 15% of them were active in at least one assay; those are over-represented in the sample as a whole. A number with no mark means an inactive call. Active and inactive are the calls of the source. Cut-off read from the data, not from the text of the source: active = growth inhibition above about 70%; inactive = the rest.

Take `COc1cccc(C2Nc3ccccc3C(=O)N2N2CCOCC2)c1` (configuration not stated): the growth inhibition in experiment [1] (setting [7]) was 3%; in experiment [1] (setting [8]), -2%; in experiment [1] (at 50.0 µM), 50.9%; in experiment [2] (setting [7]), 1%; in experiment [2] (setting [8]), 6%; in experiment [2] (at 50.0 µM), -7.2%. Moreover, the growth inhibition in experiment [3] (setting [7]) was 1%; in experiment [3] (setting [8]) it was 0%; in experiment [3] (at 50.0 µM), 32.4%; in experiment [4] (setting [7]), 0%; in experiment [4] (setting [8]), -6%; in experiment [4] (at 50.0 µM), -21.6%. Also, the growth inhibition is -2% in experiment [5] (setting [7]); -5% in experiment [5] (setting [8]); 7.4% in experiment [5] (at 50.0 µM); -2% in experiment [6] (setting [7]); -3% in experiment [6] (setting [8]); -5.05% in experiment [6] (at 50.0 µM).

Consider `O=[N+]([O-])c1ccc(Sc2c3ccccc3nc3ccccc23)nc1`, for which the growth inhibition in experiment [1] (setting [7]) is 94% (active); in experiment [1] (setting [8]), 99% (active); in experiment [1] (at 50.0 µM), 98.3% (active); in experiment [2] (setting [7]), 82% (active); in experiment [2] (setting [8]) it was 99% (active); in experiment [2] (at 50.0 µM) it was 97.5% (active). Also, the growth inhibition was 62% in experiment [3] (setting [7]); 99% (active) in experiment [3] (setting [8]); 97.7% (active) in experiment [3] (at 50.0 µM); 83% (active) in experiment [4] (setting [7]); 98% (active) in experiment [4] (setting [8]); 96.7% (active) in experiment [4] (at 50.0 µM). For the same compound, the growth inhibition was 49% in experiment [5] (setting [7]); 99% (active) in experiment [5] (setting [8]); 96.5% (active) in experiment [5] (at 50.0 µM); 66% in experiment [6] (setting [7]); 99% (active) in experiment [6] (setting [8]); 97.2% (active) in experiment [6] (at 50.0 µM).

For the compound `O=[N+]([O-])C(=C(Nc1ccccc1)Nc1ccccc1)C(Cl)=C(Cl)Cl`, the growth inhibition in experiment [1] (setting [7]) is 97% (active); in experiment [1] (setting [8]), 100% (active); in experiment [1] (at 50.0 µM) it was 89.2% (active); in experiment [2] (setting [7]), 98% (active); in experiment [2] (setting [8]), 100% (active); in experiment [2] (at 50.0 µM), 93% (active). For the same compound, the growth inhibition was 92% (active) in experiment [3] (setting [7]); 99% (active) in experiment [3] (setting [8]); 89.2% (active) in experiment [3] (at 50.0 µM); 91% (active) in experiment [4] (setting [7]); 100% (active) in experiment [4] (setting [8]); 90.7% (active) in experiment [4] (at 50.0 µM). Also, the growth inhibition in experiment [5] (setting [7]) is 94% (active); in experiment [5] (setting [8]) it was 100% (active); in experiment [5] (at 50.0 µM), 91.5% (active); in experiment [6] (setting [7]), 99% (active); in experiment [6] (setting [8]), 100% (active); in experiment [6] (at 50.0 µM), 85.7% (active).

For the compound `CC(=O)OC(OC(C)=O)c1ccc([N+](=O)[O-])o1`, the growth inhibition is -7% in experiment [1] (setting [7]); -39% in experiment [1] (setting [8]); 99.4% (active) in experiment [1] (at 50.0 µM); -23% in experiment [2] (setting [7]); -22% in experiment [2] (setting [8]); 99% (active) in experiment [2] (at 50.0 µM). The growth inhibition was -5% in experiment [3] (setting [7]); -10% in experiment [3] (setting [8]); 99.3% (active) in experiment [3] (at 50.0 µM); -3% in experiment [4] (setting [7]); -23% in experiment [4] (setting [8]); 99.2% (active) in experiment [4] (at 50.0 µM). Also, the growth inhibition in experiment [5] (setting [7]) is -20%; in experiment [5] (setting [8]), -87%; in experiment [5] (at 50.0 µM), 99.5% (active); in experiment [6] (setting [7]), 5%; in experiment [6] (setting [8]), 4%; in experiment [6] (at 50.0 µM), 99% (active).

`COC(=O)C(=O)N(c1cc(C)ccc1C)c1cc(C)ccc1C`: the growth inhibition was -1% in experiment [1] (setting [7]); 85% (active) in experiment [1] (setting [8]); 96.2% (active) in experiment [1] (at 50.0 µM); 1% in experiment [2] (setting [7]); 73% (active) in experiment [2] (setting [8]); 95.3% (active) in experiment [2] (at 50.0 µM). Further, the growth inhibition in experiment [3] (setting [7]) was 0%; in experiment [3] (setting [8]), 57%; in experiment [3] (at 50.0 µM), 95% (active); in experiment [4] (setting [7]), 6%; in experiment [4] (setting [8]) it was 26%; in experiment [4] (at 50.0 µM) it was 63.1%. The growth inhibition in experiment [5] (setting [7]) was 3%; in experiment [5] (setting [8]), 59%; in experiment [5] (at 50.0 µM), 94.3% (active); in experiment [6] (setting [7]), -3%; in experiment [6] (setting [8]), 81% (active); in experiment [6] (at 50.0 µM) it was 92.7% (active).

As for `CC1CC(OC(=O)Nc2ccccc2)CC(C)(C)C1` (configuration not stated), the growth inhibition in experiment [1] (setting [7]) is -33%; in experiment [1] (setting [8]), 76% (active); in experiment [1] (at 50.0 µM) it was 78.8% (active); in experiment [2] (setting [7]), 9%; in experiment [2] (setting [8]), 74% (active); in experiment [2] (at 50.0 µM) it was 80.6% (active). Further, the growth inhibition was -6% in experiment [3] (setting [7]); 87% (active) in experiment [3] (setting [8]); 91.5% (active) in experiment [3] (at 50.0 µM); 4% in experiment [4] (setting [7]); 81% (active) in experiment [4] (setting [8]); 66.8% in experiment [4] (at 50.0 µM). In addition, the growth inhibition is 10% in experiment [5] (setting [7]); 83% (active) in experiment [5] (setting [8]); 90.3% (active) in experiment [5] (at 50.0 µM); 4% in experiment [6] (setting [7]); 87% (active) in experiment [6] (setting [8]); 85.6% (active) in experiment [6] (at 50.0 µM).

For `CCN(CC)C(=O)CCCC1CCCCC1`, the growth inhibition in experiment [1] (setting [7]) was 1%; in experiment [1] (setting [8]), 23%; in experiment [1] (at 50.0 µM) it was 45.6%; in experiment [2] (setting [7]) it was -3%; in experiment [2] (setting [8]), 4%; in experiment [2] (at 50.0 µM), 13.2%. Also, the growth inhibition was 0% in experiment [3] (setting [7]); 20% in experiment [3] (setting [8]); 66.5% in experiment [3] (at 50.0 µM); 0% in experiment [4] (setting [7]); 11% in experiment [4] (setting [8]); -9% in experiment [4] (at 50.0 µM). Further, the growth inhibition in experiment [5] (setting [7]) is 6%; in experiment [5] (setting [8]), 25%; in experiment [5] (at 50.0 µM) it was 44%; in experiment [6] (setting [7]) it was 1%; in experiment [6] (setting [8]), 7%; in experiment [6] (at 50.0 µM), 26.9%.

Take `Cc1ccc(S(=O)(=O)NCCSCCSCCNS(=O)(=O)c2ccc(C)cc2)cc1`: the growth inhibition is -1% in experiment [1] (setting [7]); -7% in experiment [1] (setting [8]); 55.4% in experiment [1] (at 50.0 µM); -2% in experiment [2] (setting [7]); -8% in experiment [2] (setting [8]); 92.2% (active) in experiment [2] (at 50.0 µM). For the same compound, the growth inhibition in experiment [3] (setting [7]) was -2%; in experiment [3] (setting [8]), 1%; in experiment [3] (at 50.0 µM) it was 50.5%; in experiment [4] (setting [7]) it was -3%; in experiment [4] (setting [8]), -5%; in experiment [4] (at 50.0 µM) it was 86.9% (active). Besides, the growth inhibition in experiment [5] (setting [7]) was 0%; in experiment [5] (setting [8]), -1%; in experiment [5] (at 50.0 µM) it was 94.6% (active); in experiment [6] (setting [7]), -2%; in experiment [6] (setting [8]), -2%; in experiment [6] (at 50.0 µM) it was 55.2%.

Take `COC1=Nc2ccccc2/C=C\c2ccccc21`: the growth inhibition in experiment [1] (setting [7]) was -136%; in experiment [1] (setting [8]) it was -77%; in experiment [1] (at 50.0 µM), 78.5% (active); in experiment [2] (setting [7]), -50%; in experiment [2] (setting [8]), -57%; in experiment [2] (at 50.0 µM), 82.2% (active). Besides, the growth inhibition in experiment [3] (setting [7]) was -67%; in experiment [3] (setting [8]), -53%; in experiment [3] (at 50.0 µM), 67.7%; in experiment [4] (setting [7]) it was -49%; in experiment [4] (setting [8]), -60%; in experiment [4] (at 50.0 µM), 25.2%. The growth inhibition in experiment [5] (setting [7]) was -62%; in experiment [5] (setting [8]), -85%; in experiment [5] (at 50.0 µM), 43.7%; in experiment [6] (setting [7]), -124%; in experiment [6] (setting [8]), -118%; in experiment [6] (at 50.0 µM), 69.5%.
